# From PubChem BioAssay
# Only some compounds are listed: those with a hit (about 4% of all), similar ones and a draw of the others.
# MITF TRPM1 inh = MITF TRPM1 promoter inhibition in SK-MEL-5 cells | inhibition, % at 12.5 µM | actives 0.83% (n = 330,000) | SK-MEL-5 TRPM1 promoter luciferase, 24 h;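 active = mean inhibition across replicates of 60% or more, whatever share of single replicates reaches that level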
# EBV LMP1 NFkB = inhibitors of Epstein-Barr LMP1-induced NF-kappaB reporter; LMP1-induced NF-kappaB luciferase reporter cells, luminescence; inhibition, % at 12.5 µM; actives 0.69% (n = 350,000); AID 504558; in the data active = inhibition above about 41%;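 also: 0% = neutral control wells and 100% = reference inhibitor control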
# TWEAK Fn14 block = TWEAK-Fn14 signaling inhibition. TWEAK-stimulated Fn14 reporter cells, luciferase luminescence, 8 h. inhibition, % at 10 µM. actives 2% (n = 360,000). AID 1159606; in the data active = inhibition above about 50%
# Peg3 prom inh = reduces Peg3 promoter-driven luciferase expression in HeLa; AID 588405; inhibition, % at 20 µM; actives 1.7% (n = 360,000); HeLa PEG-Prom luciferase reporter, luminescence, overnight;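 active = inhibition of at least 50% at 20 µM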
# TROY signal inh = blocks TROY-dependent signaling in reporter cells | Q293 LMP1-TROYcd NF-kB luciferase reporter, 4 h | inhibition, % at 10 µM | actives 0.98% (n = 360,000);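 active = compounds whose plate-normalised and pattern-corrected inhibition of the luciferase reporter signal at the single screening dose is 50% or more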
# HIF-2a inh = blocks HIF-2a reporter activity. 786-0 RCC cells HIF-2a reporter, luciferase luminescence, overnight. inhibition, % at 18.8 µM. actives 0.72% (n = 360,000);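 active = inhibition of the luminescence signal of 40% or more relative to plate controls, in a single-dose primary screen at 18.75 µM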
# * hit, by the source's call; i = inactive; / = not tested or not shown.
SMILES,MITF TRPM1 inh,EBV LMP1 NFkB,TWEAK Fn14 block,Peg3 prom inh,TROY signal inh,HIF-2a inh
COc1cccc(-c2nc3c(c(SCC(=O)N4CCOCC4)n2)Cc2c(CO)cnc(C)c2O3)c1,16,4,5,59*,2,3
COc1ccc(C(=O)Oc2cccc(Nc3ncnc4ccccc34)c2)cc1OC,-3,34,82*,7,54*,-9
CNc1nnc(-c2ccc(N(C)C)cc2)s1,-28,23,62*,-130,16,-8
COc1ccccc1N(CC(=O)NCCSCc1cccc(C)c1)S(=O)(=O)c1ccccc1,13,3,34,61*,38,29
Nc1ccc(Oc2ccccc2-c2ccccc2)cc1,66*,29,82*,49,68*,91*
CN(C)/C=C/C(=O)c1ccc2noc(-c3ccccc3)c2c1,0,60*,-13,4,-24,8
CC1(C)CC(=O)C=C(c2ccc(-c3cnc4ccccc4c3)cc2)C1=O,/,-13,85*,-97,92*,-50
C=CCn1c(SCC(=O)N(CC)C2CCS(=O)(=O)C2)nc2scc(-c3ccccc3)c2c1=O (stereo not given),-8,6,14,23,-13,18
COc1ccc(OC)c(-c2nnc3n2N=C(c2ccc(OC)c(OCC4CC4)c2)CS3)c1,65*,26,17,33,48,29
CC(C)(C)OC(=O)N1CCC(C(=O)NCC2CCCO2)CC1 (stereo not given),-7,0,5,20,-5,18
CCOC(=O)C(C(C)=O)c1c(Br)c(O)c(O)c2c(C(=O)c3ccc(C)cc3)coc12 (stereo not given),49,-6,76*,6,11,36
Cc1ccnc(NC(=O)CCCOc2cc(=O)n(C)c3ccccc23)c1,5,-444,38,92*,1,i
Cc1noc(C)c1C(=O)N1CCC1(C)C(=O)NS(=O)(=O)c1ccccc1Cl (stereo not given),/,/,2,7,-16,21
COc1ccc(CN(C(=O)CSc2nnc(-c3c[nH]c4ccccc34)o2)c2ccc(F)cc2)cc1OC,0,36,72*,107*,38,-176
Cc1c(C(=O)Nc2ccccn2)sc2nc3n(c(=O)c12)CCC3,-33,2,30,-215,-28,-134
CCOC(=O)c1c(C)n(-c2ccc(C)cc2)c2c(C(C(C)=O)C(=O)O)c(Br)c(O)c(O)c12 (stereo not given),11,-6,4,8,0,35
CC(=O)OCCCNc1cc(Sc2ccc(C)cc2)c2nonc2c1[N+](=O)[O-],38,10,80*,30,64*,12
Fc1ccc(Nc2ccc3ccccc3n2)c(F)c1,-24,-5,52*,-209,-2,-208
C[C@H](CO)N1C[C@H](C)[C@@H](CN(C)CC2CCOCC2)Oc2cc(C#Cc3ccccc3F)ccc2S1(=O)=O,/,1,8,24,-5,6
COc1ccc(CCn2c(N)c(C(=O)NCc3ccco3)c3nc4ccccc4nc32)cc1,9,-12,61*,23,65*,-89
CCc1cccc(NC(=S)Nc2cccc3ccccc23)c1,18,-8,6,-31,52*,-73
Oc1c(CN2CCCCC2)cc(Br)c2cccnc12,75*,72*,14,39,9,-7
Cc1ccc2nc(CSc3nc(C)ccc3C#N)[nH]c2c1,-5,-128,69*,-183,45,8
O=C(CSc1nnc2scc(-c3ccccc3)n12)Nc1nsc(-c2ccc(Cl)cc2)n1,7,14,54*,10,28,-9
Oc1ccc(N=Nc2n[nH]c(-c3ccc(Br)cc3)n2)cc1,-10,-10,13,86*,-74,-95
SMILES,MITF TRPM1 inh,EBV LMP1 NFkB,TWEAK Fn14 block,Peg3 prom inh,TROY signal inh,HIF-2a inh
O=Cc1ccc(C(=O)OCC(=O)NC(=O)Nc2ccccc2F)cc1,14,0,-28,-3,5,-18
COc1ccc2cc(-c3cc(C(=O)O)c4ccccc4n3)ccc2c1,28,66*,75*,30,25,35
O=C(Nc1ccc2ccccc2n1)Nc1ccccc1F,-29,-8,-31,-58,-50,-98
NS(=O)(=O)c1cccc(NC(=O)CNC(=O)CC23CC4CC(CC(C4)C2)C3)c1,6,6,-1,3,52*,18
COc1ccccc1N1CCN(CC(=O)Nc2sccc2C#N)CC1,5,5,-11,2,5,-7
COc1ccccc1N(C)S(=O)(=O)c1ccc(C(=O)NCCc2ccc(F)cc2)cc1,3,-5,53*,16,6,12
C=C1CCC[C@]2(C)C[C@H]3OC(=O)C(CNC(C)CCCC(C)C)[C@H]3CC12 (stereo not given in full),16,-7,12,104*,20,-7
Cc1cnc(NC(=O)CCNC(=O)c2ccccc2Cl)s1,-2,2,-3,-7,-8,10
O=C1Nc2ccccc2SC1c1ccccc1 (stereo not given),4,9,18,3,-1,8
O=C(CCl)NC1CCCc2ccccc21 (stereo not given),15,-1,50*,17,0,16
O=c1cc(NCCO)c2ccccc2o1,-6,8,-4,13,18,18
CCn1c(=NC(=O)CCS(=O)(=O)c2ccccc2)sc2cccc(OC)c21,10,26,58*,-2,41,-33
CCCCN(C(=O)CCN1C(=O)C2CC=CCC2C1=O)c1c(N)n(CCCC)c(=O)[nH]c1=O (stereo not given),-11,-3,6,-3,8,5
O=C1CSC(=S)N1c1cccnc1,3,-14,35,22,3,11
Cc1ccc(NC(=O)Nc2cccnc2)cc1NC(=O)Nc1cccnc1,12,2,58*,30,9,-23
COc1ccc(-c2cc(CCCC(=O)N3CCN(c4ccc(OC)cc4)CC3)no2)cc1,0,9,51*,11,24,17
CCOC(=O)c1ccccc1NC(=O)COc1ccccc1,-4,-3,-9,68*,-15,-5
COc1ccccc1N(C)S(=O)(=O)c1ccc(C(=O)Nc2ccc3nc(C)sc3c2)cc1,21,29,50,46,50*,12
Cc1ccc(C2/C(=C(/O)c3cnn(-c4ccccc4)c3C)C(=O)C(=O)N2CCN2CCOCC2)o1 (stereo not given),-14,-6,18,-99,-11,-155
N#CCC(=O)Nc1nc(-c2ccc3c(c2)OCCO3)cs1,-56,-36,-32,-97,20,-169
Cc1oc(-c2ccccc2)nc1CS(=O)CC(=O)NC1CCCC1 (stereo not given),7,-5,-2,4,12,5
